Among the test systems are NCI-H23 lung; NCI-H226 lung; NCI-H322M lung; HOP-62 NSCLC; NCI-H460 lung; HOP-92 NSCLC; NCI-H522 lung; A549/ATCC NSCLC; 786-0 renal; COLO 205 colon.
Common to all, as to assay: NCI-60 one-dose screen, 48 h (100 = growth as untreated, 0 = no growth, -100 = all killed)
Common to all, as to details: 10 µM unless noted

This note sets out measurements from PubChem BioAssay (NCI).

SMILES strings stand for the structures. Compounds without any hit were thinned out: in the full panel of roughly 83,000, 20% have a hit.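 For each line, cells grew in 96-well plates with the test compound present at a single concentration for 48 hours.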 Values without a mark were called inactive. Calls of active or inactive are those of the source. The calls were made as follows: active = growth percent below 10; inactive = the rest.

As to `O=C(/C=C/c1cc(CN2CCOCC2)c(O)c2ncccc12)c1cc(CN2CCOCC2)c(O)c2ncccc12`, the growth in the assay with NCI-H23 lung is 30.5%; with NCI-H226 lung, 34.6%; in the assay on NCI-H322M lung, 45.5%; with HOP-62 NSCLC it was 16%; in the assay on NCI-H460 lung it was 9.34% (active); in the assay with HOP-92 NSCLC it was -4.72% (active). In addition, the growth in the assay on NCI-H522 lung is 14.4%; with A549/ATCC NSCLC, 2.72% (active); with 786-0 renal, 24.6%; with COLO 205 colon it was 30.2%.
Turning to `CN(C)S(=O)(=O)c1cccc(-c2nc3sc4c(c3c(=O)[nH]2)CCCC4)c1`, the growth with NCI-H23 lung was 44.1%; with NCI-H226 lung, 54%; in the assay with NCI-H322M lung it was 27.2%; with HOP-62 NSCLC, 42.7%; in the assay on NCI-H460 lung it was 7.27% (active); with HOP-92 NSCLC, 11.4%. In addition, the growth in the assay with NCI-H522 lung is 54.7%; in the assay on A549/ATCC NSCLC it was 25.8%; with 786-0 renal, -37.1% (active); in the assay with COLO 205 colon it was 64.6%.
With `COc1cccc(-c2nc3sccn3c2-c2ccnc(NCCCNS(=O)(=O)c3cccc(Cl)c3)c2)c1`, the growth with NCI-H23 lung was 39%; in the assay with NCI-H226 lung, 33.8%; with NCI-H322M lung, 77.4%; with HOP-62 NSCLC it was 65%; in the assay on NCI-H460 lung it was 64.8%; in the assay on HOP-92 NSCLC, 48.8%. In addition, the growth was 43.7% with NCI-H522 lung, 35.8% in the assay on A549/ATCC NSCLC, 63.9% in the assay with 786-0 renal and 39.8% with COLO 205 colon.
As for `CSc1nc(NCCN2CCOCC2)c(C#N)c(-c2cccc([N+](=O)[O-])c2)n1`, the growth in the assay with NCI-H23 lung was 97.1%; in the assay with NCI-H226 lung, 106%; with NCI-H322M lung it was 92.9%; in the assay on HOP-62 NSCLC it was 89.4%; in the assay on NCI-H460 lung, 100%; with HOP-92 NSCLC, 101%. The growth in the assay on NCI-H522 lung is 85.7%; with A549/ATCC NSCLC it was 99.5%; with 786-0 renal, 101%; in the assay with COLO 205 colon, 111%.
On to `CC(=O)c1nc2ccccc2n1CC(=O)c1cccc(Cl)c1`, for which the growth was 36.6% in the assay with NCI-H23 lung; 105% with NCI-H226 lung; 48.2% with NCI-H322M lung; 55.8% in the assay with HOP-62 NSCLC; 4.22% (active) with NCI-H460 lung; 75.6% with HOP-92 NSCLC. Besides, the growth is -16% (active) in the assay with NCI-H522 lung, 15.2% in the assay on A549/ATCC NSCLC, 35.8% with 786-0 renal and 117% in the assay with COLO 205 colon.
Take `O=C(Cn1cccc(Nc2ccccc2)c1=O)Nc1ccccc1`: the growth in the assay on NCI-H23 lung is 113%; with NCI-H226 lung, 103%; in the assay with NCI-H322M lung, 114%; in the assay on HOP-62 NSCLC it was 105%; with NCI-H460 lung, 106%; in the assay with HOP-92 NSCLC, 97%. Also, the growth in the assay on NCI-H522 lung is 110%; in the assay on A549/ATCC NSCLC, 106%; with 786-0 renal it was 106%; in the assay with COLO 205 colon it was 107%.
Regarding `O=C(COc1cccc(/C=C2\COc3ccccc3C2=O)c1)Nc1nccs1`, the growth with NCI-H23 lung was 13.4%; in the assay with NCI-H226 lung, 95.4%; in the assay with NCI-H322M lung, 99.3%; in the assay on HOP-62 NSCLC it was 83.3%; in the assay on NCI-H460 lung, 87.9%; with HOP-92 NSCLC, -3.51% (active). Further, the growth in the assay with NCI-H522 lung was -30.5% (active); with A549/ATCC NSCLC, 101%; in the assay on 786-0 renal, 95.5%; in the assay with COLO 205 colon, 87.3%.
For the compound `COc1ccc(CN2c3ccccc3Oc3ccccc32)cc1F`, the growth in the assay on NCI-H23 lung was 71.8%; in the assay with NCI-H226 lung it was 101%; in the assay with NCI-H322M lung, 91.5%; in the assay on HOP-62 NSCLC, 52.1%; in the assay with NCI-H460 lung, 47.6%; in the assay on HOP-92 NSCLC, 66.6%. The growth in the assay on NCI-H522 lung was -13.2% (active); in the assay with A549/ATCC NSCLC, 43.7%; in the assay with 786-0 renal it was 79.2%; with COLO 205 colon, 41.7%.
For the compound `COc1cc2c(cc1-c1c(C)noc1C)ncc1nc(C3CCOCC3)n([C@@H](C)COC(F)F)c12`, the growth is 64.6% in the assay on NCI-H23 lung; 58.2% in the assay with NCI-H226 lung; 48.3% in the assay on NCI-H322M lung; 35% with HOP-62 NSCLC; 61% with NCI-H460 lung; 31.8% with HOP-92 NSCLC. Also, the growth in the assay on NCI-H522 lung was 33.9%; in the assay with A549/ATCC NSCLC it was 42.4%; with 786-0 renal, 49.6%; in the assay with COLO 205 colon, 26.9%.
Turning to `C#Cc1cccc(NC(=O)c2ccccc2NC(=O)C=C)c1`, the growth with NCI-H23 lung is 97.1% [8.25 µM]; with NCI-H226 lung it was 97.6% [8.25 µM]; in the assay with NCI-H322M lung it was 101% [8.25 µM]; with HOP-62 NSCLC, 92.9% [8.25 µM]; with NCI-H460 lung, 103% [8.25 µM]; in the assay with HOP-92 NSCLC, 92.8% [8.25 µM]. Further, the growth in the assay on NCI-H522 lung was 80.5% [8.25 µM]; in the assay with A549/ATCC NSCLC it was 98.1% [8.25 µM]; with 786-0 renal, 89.9% [8.25 µM]; in the assay with COLO 205 colon, 109% [8.25 µM].
Consider `COc1cc(-c2nn(-c3ccc(C)cc3)cc2C(=O)O)ccc1O`, for which the growth with NCI-H23 lung is 89.1%; with NCI-H226 lung it was 102%; with NCI-H322M lung it was 96.7%; in the assay on HOP-62 NSCLC, 88.2%; with NCI-H460 lung, 104%; with HOP-92 NSCLC, 97.7%. The growth in the assay with NCI-H522 lung is 79.5%; in the assay on A549/ATCC NSCLC, 107%; with 786-0 renal, 101%; with COLO 205 colon, 112%.
With `NC(=NCCCC1(c2ccccc2)CCCC1)Nc1ccc(Cl)cc1`, the growth is 44% in the assay with NCI-H23 lung; 96.5% with NCI-H226 lung; 36.2% in the assay on NCI-H322M lung; 69.6% in the assay on HOP-62 NSCLC; -32.8% (active) in the assay with NCI-H460 lung; 9.43% (active) in the assay with HOP-92 NSCLC. For the same compound, the growth is 56.9% in the assay on NCI-H522 lung, 63.1% in the assay with A549/ATCC NSCLC, 65.5% in the assay with 786-0 renal and -72.5% (active) in the assay with COLO 205 colon.
For `Cn1cc(-c2nonc2-c2c[nH]c3ccc(F)cc23)c2cccnc21`, the growth was 80.7% in the assay on NCI-H23 lung; 57.3% in the assay on NCI-H226 lung; 88.1% in the assay with NCI-H322M lung; 78.9% with HOP-62 NSCLC; 93.9% with NCI-H460 lung; 70.6% in the assay with HOP-92 NSCLC. The growth was 70.2% in the assay on NCI-H522 lung, 80.4% in the assay on A549/ATCC NSCLC, 98.1% in the assay with 786-0 renal and 96.5% in the assay with COLO 205 colon.
